# According to PubChem BioAssay AID890 (National Center for Advancing Translational Sciences (NCATS), 2007):
# “And” between values parts separate entries of the source, which are not always exact repeats. Identical values can stand only once. The source made the active and inactive calls. Entries that show only a call come without a potency. Calls follow the shape of the dose curve; as a rule, active = well fitted activation curve with a large enough effect; inactive = flat fitted curve, though single readings scatter.
# Experiment: Confirmation Concentration-Response Assay for Epigenetic Modulators
# Conditions: murine C127i cells, silenced GFP reporter derepression, imaging; series mostly up to 46 µM
# Excerpt: NIH Molecular Libraries Screening Centers Network [MLSCN] NIH Chemical Genomics Center [NCGC] MLSCN Grant: 1 X01 MH079860-01 Assay Provider: Elisabeth D. Martinez, University of Texas SW Medical Center NCGC Assay Overview: The Locus Derepression assay detects the derepression of a GFP reporter that is stably integrated in a region of the genome of murine c127i mammary cells that is presumably silenced. GFP transcription in this construct is controlled by a CMV promoter, which normally is strong and constitutively active. However, this line was selected for lack of constitutive expression of the GFP protein. GFP production can be induced by incubating the cells with histone deacetylase or DNA methyltransferase inhibitors. Compounds that cause derepression of the locus to express GFP are identified by enumerating GFP positive cells using a laser-scanning microplate cytometer.
# NCGC Assay Protocol Summary: Two hundred and fifty cells in 5 uL per well were dispensed into black, clear-bottom 1536-well plates. Twenty-three nL compound was transferred to the assay plate and cells were incubated 30 hours at 37 C. Medium was removed, cells were washed two times with PBS, and GFP-positive cells were enumerated as fluorescent objects between the sizes of 20 to 120 um width and depth using a laser-scanning microplate imager (Acumen Explorer Ex3, TTP Labtech) Keywords: NIH Roadmap, MLSCN, MLI, MLSMR, qHTS, NCGC, qHTS, HDAC, DNMT, HAT, DNA methyltransferases, histone acetyl transferases, histone deacetylases
row,SMILES,Potency
1,O=C(CSc1cccc2cccnc12)Nc1ccccc1,inactive
2,O=C(CC(c1ccco1)S(=O)(=O)c1ccccc1)c1ccc(F)cc1 (stereo not given),inactive
3,O=C(CSc1cccc2cccnc12)N1CCCC1,8.94 µM (active)
4,O=C1OCCC1Sc1cccc2cccnc12 (stereo not given),7.44 µM (active)
5,O=Nc1ccc(O)c2ncccc12,2.78 µM (active)
6,CCNc1nc(NCC)nc(-n2nc(C)cc2C)n1,inactive
7,Cc1ccc(N=Nc2ccc(O)c3ncccc23)cc1C,inactive
8,COc1ccc(C(NC(=O)C(C)C)c2ccc3cccnc3c2O)cc1 (stereo not given),7.83 µM (active)
9,CN1CCN(Cc2cc(Cl)c3cccnc3c2O)CC1,6.08 µM (active)
10,O=C(Oc1cccc2cccnc12)c1ccc(Br)o1,14.6 µM (active)
11,O=C(Cc1ccccc1)NC(c1ccco1)c1ccc2cccnc2c1O (stereo not given),16.2 µM (active)
12,CCN(CC)c1ccc2cc(-c3nc4ccccc4[nH]3)c(=O)oc2c1,0.56 µM (active)
13,CN1C(=S)SC(c2ccccc2)N(C)C1c1ccccc1 (stereo not given),inactive
14,COc1ccc(NC(c2ccccn2)c2ccc3cccnc3c2O)cc1 (stereo not given),inactive
15,Cc1cc(NC(c2ccccn2)c2ccc3cccnc3c2O)no1 (stereo not given),8 µM (active)
16,COC(=O)c1cccc(NC(c2ccccn2)c2ccc3cccnc3c2O)c1 (stereo not given),inactive
17,O=C(CSc1cccc2cccnc12)NCc1ccccc1,inactive
18,CCNc1nc(NCC)nc(-n2cc(C(=O)c3cc(Cl)ccc3O)cn2)n1,inactive
19,CC(/C=C/C(=O)NO)=C\[C@@H](C)C(=O)c1ccc(N(C)C)cc1,1.12 µM (active)
20,CCCCC1CC1C(=O)Nc1ccc(OC)c(OC)c1 (stereo not given),14.3 µM (active)

row,SMILES,Potency
1,Cc1cc(C)n(-c2nc(N(C)C)nc(N(C)C)n2)n1,inactive
2,S=C1SCN(C2CCCC2)CN1Cc1ccco1,inactive
3,COc1ccc(C)cc1NC(c1ccccn1)c1ccc2cccnc2c1O (stereo not given),inactive
4,Oc1c(C(Nc2ccccc2C(F)(F)F)c2ccccn2)ccc2cccnc12 (stereo not given),inactive
5,c1ccc(Nc2nc(Nc3ccccc3)nc(-n3cccn3)n2)cc1,inactive
6,CC(C)C(=O)NC(c1ccc(C(C)C)cc1)c1cc(Cl)c2cccnc2c1O (stereo not given),inactive
7,CC(C)C(=O)NC(c1ccc(N(C)C)cc1)c1ccc2cccnc2c1O (stereo not given),8.14 µM (active)
8,COCc1cc(CN2CCN(C)CC2)c(O)c2ncccc12,37.6 µM (active)
9,Cc1ccc2ccc(C(Nc3cccc(Cl)c3)c3ccccn3)c(O)c2n1 (stereo not given),inactive
10,Cc1cc(C)n(-c2nc(NC(C)C)nc(NC(C)(C)C)n2)n1,inactive
11,CC(C)C(=O)NC(c1ccco1)c1ccc2cccnc2c1O (stereo not given),7.57 µM (active) and 4.6 µM (active)
12,c1cnn(-c2nc(N3CCOCC3)nc(N3CCOCC3)n2)c1,inactive
13,CC(C)C(=O)NC(c1cccs1)c1cc(Cl)c2cccnc2c1O (stereo not given),inactive
14,Oc1c(C(Nc2ccccn2)c2ccco2)cc(Cl)c2cccnc12 (stereo not given),inactive
15,CC(C)C(=O)NC(c1ccco1)c1cc([N+](=O)[O-])c2cccnc2c1O (stereo not given),inactive
16,CC(C)C(=O)NC(/C=C/c1ccccc1)c1cc([N+](=O)[O-])c2cccnc2c1O (stereo not given),inactive
17,Cc1cc(C)n(-c2nc(NC(C)(C)C)nc(NC(C)(C)C)n2)n1,inactive
18,CCOCc1ccc(O)c2ncccc12,4.97 µM (active)
19,COc1ccc(C(=O)NC(c2ccco2)c2cc(Cl)c3cccnc3c2O)cc1 (stereo not given),inactive
20,Cc1cc(C)n(-c2nc(NC(C)C)nc(NC(C)C)n2)n1,inactive
